Test results reported in PubChem BioAssay AID1034 (Columbia University Molecular Screening Center, 2008).
The other results are listed elsewhere or left out.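 How the source made its calls: active means activation above 30% in triplicate retests at 2 µM, then confirmed by visual review of the well images; inactive means the rest.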

Assay: enhancers of VCAM1 induction in HUVEC – imaging, triplicate retest, confirmation (AID 1034);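 further: scaled per plate between unstimulated and TNFa-stimulated DMSO control wells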
Conditions: HUVEC TNFa-stimulated VCAM-1 immunofluorescence imaging; at 2 µM; stronger effect = higher value

activation, inactive:
CCOc1cc(-c2cc(-c3ccc(OC)cc3)nc(N)c2C#N)ccc1O -5.2%
CC1(C)CC(=O)C=C(N2CCCC2)C1 -17.7%
CCN(CC(=O)Nc1ccc2c(c1)OCCO2)Cc1cc(=O)oc2cc(C)c(C)cc12 -6.7%
O=C(Nc1ccncc1)c1c(F)cccc1F -14.6%
Cc1cccc2cc(CN(Cc3ccc4c(c3)OCO4)Cc3nnnn3C3CCCC3)c(=O)[nH]c12 4.1%
COc1ccc(OC)c(N=Cc2c(O)[nH]c3ccccc23)c1 -13.9%
CC1=NN(C(C)C)C(=O)C1 -8.4%
COc1ccc(/C=N/Nc2nc3ccccc3o2)cc1OC -3.9%
COCCNS(=O)(=O)c1cc(Br)ccc1OC -14.1%
CC(=O)c1cnn(-c2cc(Oc3ccc(F)cc3)ncn2)c1C -14.8%
CCCOc1cc(C)c(S(=O)(=O)n2nnc3ccccc32)cc1C -4.7%
CCCCN(C)C(=O)C1CCN(Cc2ccccn2)CC1 -13%
CCOc1ccc(N=C2NC(=O)S/C2=C\c2ccc(O)cc2)cc1 -20.4%
